Assay [1] is described as follows: qHTS assay to identify small molecule antagonists of the estrogen related receptor (ERR) signaling pathway from Tox21 library - cell viability counter screen (AID 1224834). Further: nearly all actives have a fitted effect of over 30% in size. The essentials:
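Multiplexed viability counter screen in ERR cells: 17.5 h compound exposure at 37 C, CellTiter-Fluor added, 30 min at 37 C/5% CO2, fluorescence read.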
On the technique in general: Quantitative high-throughput screening tests each substance at several concentrations.

Assay [2] has as its target Luciferin 4-monooxygenase (Photinus pyralis) (UniProt P08659). The assay is described as follows: qHTS assay to identify small molecule inhibitors of firefly luciferase (AID 1224835). Further: nearly all actives have a fitted effect of over 25% in size. Further: potency means the concentration at half of the fitted maximal effect. The essentials: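 Biochemical qHTS: compounds run as interplate titrations against purified firefly enzyme, with D-luciferin and ATP each at its KM concentration. Light output recorded by CCD imaging.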

Assay [3] in a line: qHTS assay to identify small molecule agonists of the constitutive androstane receptor (CAR) signaling pathway - cell viability counter screen (AID 1224836). Further: nearly all actives have a fitted effect of over 45% in size. The gist of the method: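 Cells were seeded and incubated 4 hrs. Compounds were added across 15 concentrations together with PK11195 at 0.75 uM final. Plates were incubated 23 hrs at 37 C. CellTiter-Fluor was added and fluorescence measured.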

The nature of assay [4]: qHTS assay to identify small molecule antagonists of the constitutive androstane receptor (CAR) signaling pathway - cell viability counter screen (AID 1224837). Further: nearly all actives have a fitted effect of over 45% in size. The gist of the method: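 Read-out: CellTiter-Fluor fluorescence after 23 hr at 37 C/5% CO2. Cells: HepG2 double-stable for hCAR and CYP2B6-2.2kb. Compounds tested at 15 concentrations in the presence of CITCO, final concentration 50 nM.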

Assay [5] addresses Nuclear receptor subfamily 1 group I member 3 (Homo sapiens) (UniProt Q14994). The assay is described as follows: qHTS assay to identify small molecule antagonists of the constitutive androstane receptor (CAR) signaling pathway (AID 1224838).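 Further: HepG2 cells stably expressing hCAR with CYP2B6 luciferase reporter stimulated by CITCO; nearly all actives have a fitted effect of over 40% in size.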 The gist of the method:
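Read-out: ONE-Glo luciferase luminescence after 30 min at room temperature. HepG2-CYP2B6-hCAR double-stable cells, compounds in 15-point titration plus 50 nM CITCO final, 24 h at 37 C/5% CO2.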

The target is the same in assay [6]. As to the kind of experiment: qHTS assay to identify small molecule agonists of the constitutive androstane receptor (CAR) signaling pathway (AID 1224839).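 Further: HepG2 cells stably carrying human CAR and a CYP2B6 luciferase reporter; nearly all actives have a fitted effect of over 15% in size.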 The gist of the method:
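Cells were plated and incubated 4 hrs, then dosed with compounds at 15 concentrations. PK11195 was added to 0.75 uM final. After 24 hrs at 37 C, luciferase luminescence was measured.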

The nature of assay [7]: qHTS assay to identify small molecule antagonists of the estrogen related receptor signaling pathway with the pleiotropic PPARgamma coactivator (PGC) from Tox21 10K library - cell viability counter screen (AID 1224840; active means well fitted cell-killing curve with a large enough effect in the repeat runs, not every such curve was filed as active; further: nearly all actives have a fitted effect of over 40% in size). The essentials: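 Fluorescence read-out of CellTiter-Fluor viability reagent, added after cells had been exposed to compound in DMSO for 17.5 h at 37 C; 30 min development at 37 C/5% CO2. Cells: PGC/ERR line, 2,000/well.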

Assay [8] is described as follows: qHTS assay to identify small molecule antagonists of the estrogen related receptor signaling pathway with the pleiotropic PPARgamma coactivator (PGC) from Tox21 10K library (AID 1224841; call rule not given here; further: actives are mostly falling curves and most rising ones were filed inactive; nearly all actives have a fitted effect of over 50% in size). The essentials: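 Luminescence read-out (One-Glo luciferase reagent, 30 min at room temperature) from PGC/ERR cells exposed to DMSO-dissolved test compounds for 18 h at 37 C; cells, 2,000 per well, had been preincubated 6 h before compound transfer.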

A short description of assay [9]: qHTS assay to identify small molecule agonists of the estrogen related receptor signaling pathway with the pleiotropic PPARgamma coactivator (PGC) from Tox21 10K library (AID 1224842). Further: nearly all actives have a fitted effect of over 15% in size. The gist of the method:
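PGC/ERR reporter cell line, 2,000 cells per well, incubated 6 h at 37 C before 23 nL compound in DMSO was added. After 18 h at 37 C, One-Glo luminescence read following 30 min at room temperature.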

Assay [10] concerns the target Thyrotropin receptor (Homo sapiens) (UniProt P16473). The assay is described as follows: qHTS assay to identify small molecule agonists of the thyroid stimulating hormone receptor (TSHR) signaling pathway (AID 1224843; calls by dose curve; further: nearly all actives have a fitted effect of over 45% in size). The gist of the method:
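HEK293/TSHR, 800 cells/well; cpd 30 min RT; add cAMP-d2 + anti-cAMP-cryptate, 1 h RT; fluorescence read on plate reader. 15-pt titration, n=3.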

A short description of assay [11]: qHTS assay to identify small molecule agonists of the hypoxia (HIF-1) signaling pathway - cell viability counter screen (AID 1224844; calls by dose curve; further: nearly all actives have a fitted effect of over 50% in size). The essentials:
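CellTiter-Glo luminescence read-out, 30 min RT, taken in the same wells as the beta-lactamase HRE reporter assay; HRE-bla ME-180 cells, 0.5% dialyzed FBS, 17 hr compound treatment at 37C, 5% CO2.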

Assay [12] in a line: qHTS assay to identify small molecule agonists of H2AX (AID 1224845; active means well fitted activation curve with a large enough effect in the signal ratio in the repeat runs, not every such curve was filed as active; the % refers to the signal ratio). The gist of the method: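 Wild-type CHO-K1 cells, plated overnight, exposed 3hr at 37C to 15 concentrations (0.76% DMSO final). Lysed, then HTRF anti-pH2AX (S139) cryptate and anti-H2AX-d2 antibodies, 24 hr room temperature; 665/620 nm emission read.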
Assay [13] is described as follows: qHTS assay to identify small molecule agonists of the hypoxia (HIF-1) signaling pathway (AID 1224846; active means well fitted activation curve with a large enough effect in the signal ratio in the repeat runs, not every such curve was filed as active; the % refers to the signal ratio). The gist of the method: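 Beta-lactamase FRET read-out (CCF4-AM substrate) from ME-180 cells carrying an HRE-driven bla reporter, after 17 hrs compound exposure at 37C/5% CO2. Cells were seeded at 2,000 per well in 0.5% dialyzed FBS medium and preincubated 5 hrs.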

Assay [14] can be described thus: qHTS assay to identify small molecule agonists of H2AX - cell viability counter screen (AID 1224847; calls by dose curve; further: top concentration of the series differs between compounds; nearly all actives have a fitted effect of over 30% in size). The essentials: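 Cytotoxicity counter screen in wild-type CHO-K1 cells: a 3 hr compound treatment at 37C across 15 concentrations, followed by CellTiter-Glo luminescence to gauge viable cells.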
A short description of assay [15]: qHTS assay to identify small molecule antagonists of the estrogen related receptor (ERR) signaling pathway from Tox21 library (AID 1224848). Further: nearly all actives have a fitted effect of over 50% in size. The essentials: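 Compounds dissolved in DMSO are pin-transferred onto ERR reporter cells (2,000 per well) that have settled for 6 h at 37 C. Plates then incubate 18 h at 37 C before ONE-Glo luciferase reagent and a luminescence read 30 min later.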

Assay [16] is described as follows: qHTS assay to identify small molecule agonists of the estrogen related receptor (ERR) signaling pathway from Tox21 library (AID 1224849; calls by dose curve; further: nearly all actives have a fitted effect of over 15% in size). The following applies: ERR reporter cell line, ONE-Glo luciferase, 18 h; at 92.4 µM (top of the series). The essentials:
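Luminescence readout (ONE-Glo, 30 min RT) after 18 h compound exposure at 37 C of NTP-supplied ERR reporter cells; cells were plated 6 h before compound addition by pin tool.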

Assay [17] in a line: qHTS RealTime-Glo MT Cell Viability Assay in HepG2 cells - 24 hour (AID 1224867). Further: nearly all actives have a fitted effect of over 50% in size. The essentials: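 HepG2 suspension premixed with RealTime-Glo reagents is plated at 600 cells per well and left 5 h at 37 C/5% CO2. Compounds in DMSO then go in, and bioluminescence reflecting viable cell number is recorded over 40 h.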
Assay [18] can be described thus: qHTS RealTime-Glo MT Cell Viability Assay in HEK293 cells - 32 hour (AID 1224868). The essentials: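 Reads taken at 0, 8, 16, 24, 32 and 40 h from the same wells. HEK293 cells (600/well) carried RealTime-Glo reagents from seeding, with compound added after a 5 h settle at 37 C.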
A short description of assay [19]: A CellTox Green Cytotoxicity Assay to monitor cytotoxicity in HEK293 cells - 0 hour (AID 1224869). Further: nearly all actives have a fitted effect of over 50% in size. The gist of the method:
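Read-out: fluorescence of a cell-impermeant cyanine dye staining DNA of dead cells, proportional to cytotoxicity. HEK293, 600 cells/well with reagent, compound (23 nL DMSO) added after 5 h; reads at 0, 8, 16, 24, 32, 40 h.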

Assay [20] can be described thus: qHTS RealTime-Glo MT Cell Viability Assay in HepG2 cells - 40 hour (AID 1224870). Further: nearly all actives have a fitted effect of over 50% in size. The gist of the method:
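HepG2 cells (600/well) mixed with RealTime-Glo MT reagent, settled 5 h at 37 C/5% CO2 before compound addition. Nonlytic NanoLuc luminescence from viable-cell prosubstrate reduction read repeatedly during 40 h treatment at 37 C.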

Each structure is given as a SMILES string. Values joined by “and” are separate entries in the source; they are usually repeats but may differ in a detail not shown here. Identical values can stand only once. Values without a mark were called inactive. Inconclusive results are not listed. Active and inactive are the calls of the source. Unless noted, the call rests on the fitted dose curve; in most records, active means well fitted curve in the direction sought with a large enough effect in the repeat runs; inconclusive means weak or mixed curves; inactive means no such curve, though single readings can be large; an effect the other way counts as inactive or inconclusive.
On the % scale 0 is the no-effect control and ±100 the full control effect.

Sequence of Nuclear receptor subfamily 1 group I member 3 (Homo sapiens) (Q14994 whole entry, looked up): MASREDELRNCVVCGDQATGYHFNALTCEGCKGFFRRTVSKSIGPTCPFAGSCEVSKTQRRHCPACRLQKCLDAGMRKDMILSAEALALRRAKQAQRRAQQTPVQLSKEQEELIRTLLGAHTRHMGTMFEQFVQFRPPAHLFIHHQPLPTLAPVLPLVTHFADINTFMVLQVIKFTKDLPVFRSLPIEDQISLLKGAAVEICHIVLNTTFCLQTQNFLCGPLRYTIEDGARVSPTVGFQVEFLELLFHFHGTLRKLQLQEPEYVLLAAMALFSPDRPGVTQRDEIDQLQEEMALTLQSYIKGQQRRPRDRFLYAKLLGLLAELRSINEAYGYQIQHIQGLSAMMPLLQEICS
Sequence of Thyrotropin receptor (Homo sapiens) (P16473 whole entry, looked up): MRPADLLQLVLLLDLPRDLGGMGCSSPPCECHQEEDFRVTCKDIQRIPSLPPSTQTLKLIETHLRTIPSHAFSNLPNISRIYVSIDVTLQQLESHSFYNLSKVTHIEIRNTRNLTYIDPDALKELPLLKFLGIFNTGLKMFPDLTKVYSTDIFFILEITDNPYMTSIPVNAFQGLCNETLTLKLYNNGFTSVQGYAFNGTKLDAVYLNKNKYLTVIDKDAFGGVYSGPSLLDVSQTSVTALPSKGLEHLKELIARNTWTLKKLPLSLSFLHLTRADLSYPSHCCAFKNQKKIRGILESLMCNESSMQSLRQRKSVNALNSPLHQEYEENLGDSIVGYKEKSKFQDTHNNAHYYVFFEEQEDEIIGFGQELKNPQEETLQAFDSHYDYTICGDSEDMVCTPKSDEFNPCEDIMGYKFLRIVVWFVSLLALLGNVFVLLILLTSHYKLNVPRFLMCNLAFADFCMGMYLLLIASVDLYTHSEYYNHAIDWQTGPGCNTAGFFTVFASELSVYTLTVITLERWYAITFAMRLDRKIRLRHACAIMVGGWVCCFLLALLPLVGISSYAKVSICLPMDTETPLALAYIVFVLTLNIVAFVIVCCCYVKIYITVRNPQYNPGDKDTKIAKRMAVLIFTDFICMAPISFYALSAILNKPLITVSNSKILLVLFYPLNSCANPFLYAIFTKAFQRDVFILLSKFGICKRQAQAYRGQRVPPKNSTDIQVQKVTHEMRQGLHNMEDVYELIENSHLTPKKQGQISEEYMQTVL
Sequence of Luciferin 4-monooxygenase (Photinus pyralis) (P08659 whole entry, looked up): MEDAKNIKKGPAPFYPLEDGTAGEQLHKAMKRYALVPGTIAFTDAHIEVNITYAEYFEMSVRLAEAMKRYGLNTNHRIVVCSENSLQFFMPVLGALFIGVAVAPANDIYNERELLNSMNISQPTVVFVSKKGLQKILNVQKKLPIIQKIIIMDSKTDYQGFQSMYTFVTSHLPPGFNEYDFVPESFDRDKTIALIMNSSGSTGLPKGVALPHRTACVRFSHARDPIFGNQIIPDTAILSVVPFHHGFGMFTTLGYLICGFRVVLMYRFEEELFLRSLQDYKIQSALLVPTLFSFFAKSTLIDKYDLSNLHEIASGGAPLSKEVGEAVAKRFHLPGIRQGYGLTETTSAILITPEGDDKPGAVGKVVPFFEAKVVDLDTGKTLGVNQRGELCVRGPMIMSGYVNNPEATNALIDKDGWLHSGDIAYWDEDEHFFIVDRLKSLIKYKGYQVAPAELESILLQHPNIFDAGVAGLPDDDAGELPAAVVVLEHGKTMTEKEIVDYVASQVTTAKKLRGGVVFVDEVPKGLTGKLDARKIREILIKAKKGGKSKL

`O=[N+]([O-])c1cc(C(F)(F)F)ccc1Cl`: the Potency entry in [1], in [2], in assay [3], in [4], in assay [5] and in [6] was “inactive” throughout. For the same compound, the Potency result in assay [7], in assay [8], in [9], in assay [10], in [11] and in [12] was “inactive” throughout. Besides, the Potency entry in assay [14], in assay [15], in [17], in assay [18], in assay [19] and in [20] was “inactive” each time. For the same compound, the result in [13] was inactive. The activity change, positive = activation in [16] was 3.85%.
Consider `Cc1cc(C)c(O)c(C)c1`, for which the Potency entry in assay [1], in assay [2], in assay [3], in [4], in assay [5] and in [6] was “inactive” in each case. The Potency entry in [7], in [8], in [9], in assay [10], in [11] and in assay [12] was “inactive” in each case. In addition, the Potency entry in [14], in assay [15], in [17], in assay [18], in assay [19] and in [20] was “inactive” each time. In assay [13], the result was inactive. Moreover, the activity change, positive = activation in assay [16] is 10.5% and 2.09%.
Regarding `O=C1OC(=O)c2c(Cl)c(Cl)c(Cl)c(Cl)c21`, the Potency entry in assay [1], in [2], in assay [3], in assay [4], in assay [5] and in assay [6] was “inactive” in each case. Also, the Potency result in [7], in [8], in assay [9], in assay [10], in assay [11] and in [12] was “inactive” each time. For the same compound, the Potency result in assay [14], in [15], in [17], in assay [18], in assay [19] and in assay [20] was “inactive” throughout. In addition, in assay [13], the call was inactive. Moreover, the activity change, positive = activation in assay [16] was -24.8%.
With `Cc1ccccc1Cl`, the Potency result in assay [1], in assay [2], in [3], in [4], in [5] and in assay [6] was “inactive” throughout. Also, the Potency entry in assay [7], in assay [10], in assay [11], in assay [12], in [14] and in assay [17] was “inactive” in each case. Besides, the Potency result in [18], in assay [19] and in assay [20] was “inactive” in each case. Further, the call in [13] was inactive.
Turning to `CCCCCCCCCCCCCC(=O)O`, the Potency entry in assay [1], in assay [3], in [4], in [5], in assay [6] and in assay [7] was “inactive” in each case. Further, the Potency entry in assay [8], in assay [9], in assay [10], in assay [11], in [12] and in assay [14] was “inactive” each time. Besides, the Potency result in assay [15], in [17], in assay [18], in [19] and in assay [20] was “inactive” throughout. Besides, the Potency in [2] is 50.1 µM (active). In addition, in assay [13], the compound was called inactive. Further, the activity change, positive = activation in assay [16] was -1.8% and -13.1%.
With `CC(C)=CCC/C(C)=C/C=O`, the Potency result in [1], in assay [2], in assay [3], in [4], in assay [5] and in assay [6] was “inactive” in each case. Moreover, the Potency entry in assay [7], in assay [10], in assay [11], in assay [12], in assay [14] and in assay [17] was “inactive” throughout. The Potency result in assay [18], in assay [19] and in assay [20] was “inactive” in each case. Moreover, the result in assay [13] was inactive.
Regarding `CC(O)CNCC(C)O` (stereo not drawn), the Potency result in [1], in assay [2], in assay [3], in assay [4], in [5] and in [6] was “inactive” each time. Further, the Potency entry in assay [7], in [10], in assay [11], in [12], in assay [14] and in assay [17] was “inactive” in each case. Also, the Potency entry in assay [18], in assay [19] and in assay [20] was “inactive” each time. Moreover, the outcome in [13] was inactive.

The record behind these values is PubChem BioAssay (Tox21).
